In test [1] the target is Thyrotropin receptor (Homo sapiens) (UniProt P16473). Nature of the test: qHTS assay to identify small molecule antagonists of the thyroid stimulating hormone receptor (TSHR) signaling pathway (AID 1259385; calls by dose curve; note: nearly all actives have a fitted effect of over 20% in size). The method, boiled down:
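TSHR-HEK293 cells (800/well) plated 18 h, then compounds with Ro20-1724 and TSH at 1.5 ng/mL final, 30 min at room temperature. cAMP quantified by HTRF (cAMP-d2/anti-cAMP-cryptate, 1 h); 15 concentrations in triplicate.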
In general terms: Quantitative high-throughput screening tests each substance at several concentrations.

Test [2] in a line: qHTS assay to identify small molecule agonists of the estrogen receptor alpha (ER-alpha) signaling pathway in the presence of an antagonist - cell viability counter screen (AID 1259386).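 Note: cells exposed to compounds for 22 h at 37 °C before the viability read; nearly all actives have a fitted effect of over 30% in size.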 Note: potency is the fitted concentration of half-maximal effect. The gist of the method: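 Cells are starved of estrogens for 5 days in charcoal-stripped serum, seeded for 24hr and co-treated with ICI-182,780 (10.0nM final) and test compounds. After 22hr at 37C, viability is read as CellTiter-Fluor fluorescence.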

For test [3], the target named is Progesterone receptor (Homo sapiens) (UniProt P06401). Nature of the test: qHTS assay to identify small molecule antagonists of the progesterone receptor (PR) signaling pathway (AID 1346795; active = well fitted inhibition curve with a large enough effect in the signal ratio in the repeat runs, not every such curve was filed as active; the % refers to the signal ratio). The method, boiled down:
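PR-UAS-bla HEK293T cells carrying a UAS-driven beta-lactamase reporter were plated in medium with 2% charcoal-stripped FBS and rested 6 hr at 37C. Compounds were added with 1 nM R5020 (final) for 16 hr, then FRET substrate loaded 2 hr at room temperature.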

The nature of test [4]: qHTS assay to identify small molecule antagonists of the progesterone receptor (PR) signaling pathway - cell viability counter screen (AID 1346798). Note: series mostly up to about 92 µM; nearly all actives have a fitted effect of over 50% in size. The gist of the method: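 PR-UAS-bla HEK293T cells in medium with 2% charcoal-stripped FBS were treated with compounds plus R5020 for 16 hr at 37C. Cell viability was then read by CellTiter-Glo luminescence after 30 min at room temperature in the same wells.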

A short description of test [5]: qHTS assay to identify small molecule antagonists of the TGF-beta/Smad signaling pathway - cell viability counter screen (AID 1346824). Note: nearly all actives have a fitted effect of over 50% in size. The method, boiled down: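 SBE-bla HEK 293T cells, incubated overnight, then compound plus 0.25 ng/mL TGF-beta1 (stock added) for 5 hr at 37 C. Viability was read in the same wells by CellTiter-Glo luminescence after 30 min at room temperature.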

The nature of test [6]: qHTS assay to identify small molecule agonists of the TGF-beta/Smad signaling pathway - cell viability counter screen (AID 1346829). Note: top concentration of the series differs between compounds; nearly all actives have a fitted effect of over 45% in size. The method, boiled down:
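Tox21 qHTS format: SBE-bla HEK 293T cells treated with DMSO-dissolved compounds for 5 hr; CellTiter-Glo luminescence after 30 min at room temperature.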

Test [7] is described as follows: qHTS assay to identify small molecule agonists of the TGF-beta/Smad signaling pathway (AID 1346859; active = well fitted activation curve with a large enough effect in the signal ratio in the repeat runs, not every such curve was filed as active; the % refers to the signal ratio; note: series mostly up to about 77 µM). The gist of the method:
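HEK 293T cells stably carrying a beta-lactamase reporter driven by the Smad binding element were seeded overnight, exposed to DMSO-dissolved compounds for 5 hr at 37 C, 5% CO2, then loaded with FRET substrate for 2 hr at room temperature.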

The nature of test [8]: Human pregnane X receptor (PXR) small molecule agonists, qHTS cell viability counter screen (AID 1346977). Note: nearly all actives have a fitted effect of over 50% in size. The method, boiled down:
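PXR-Luc HepG2 cells in medium with 5% charcoal-stripped FBS were pre-incubated 5hr, then exposed to compounds for 24hr at 37C. Viability was read in the same wells by CellTiter-Fluor fluorescence, reagent added after 23hr with a 1hr incubation.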

Test [9] can be described thus: Caspase-3/7 induction in HepG2 cells by small molecules, qHTS assay (AID 1346978). Note: nearly all actives have a fitted effect of over 15% in size. Note: potency is the fitted concentration of half-maximal effect. The method, boiled down:
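Wild-type HepG2 cells, 2,000/well, settled 5 hr at 37 C and 5% CO2, then compound-treated for 17 hr; caspase-3/7 activity read by luminescent Caspase-Glo 3/7 after 30 min at room temperature.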

Test [10] in a line: Caspase-3/7 induction in CHO-K1 cells by small molecules, qHTS cell viability counter screen (AID 1346979). Note: nearly all actives have a fitted effect of over 35% in size. Note: potency is the fitted concentration of half-maximal effect. The method, boiled down:
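Wild-type CHO-K1 cells were seeded at 1,500 per well, rested 5hr at 37 C, then exposed to compounds in DMSO. After 16hr, CellTiter-Fluor reagent was added and fluorescence read 1hr later as the viability measure.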

The nature of test [11]: Caspase-3/7 induction in CHO-K1 cells by small molecules, qHTS assay (AID 1346980). Note: nearly all actives have a fitted effect of over 15% in size. The gist of the method: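 Wild-type CHO-K1 cells exposed to compounds for 17hr at 37 C, 5% CO2. Caspase-3/7 activity then measured by Caspase-Glo 3/7 luminescence after 30min at room temperature.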
The target in test [12] is Nuclear receptor subfamily 1 group I member 2 (Homo sapiens) (UniProt O75469). Nature of the test: Human pregnane X receptor (PXR) small molecule agonists, qHTS assay (AID 1346982). Note: nearly all actives have a fitted effect of over 35% in size. Note: potency is the fitted concentration of half-maximal effect. The method, boiled down:
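Agonist mode qHTS: PXR-Luc HepG2 cells plated 5 hr before DMSO-dissolved compounds were pinned in, cultured 24 hr at 37 C, 5% CO2; ONE-Glo luminescence readout.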

The target is the same in test [13]. Nature of the test: CYP3A4 induction through human pregnane X receptor (PXR) by small molecules, qHTS assay (AID 1346984). Note: nearly all actives have a fitted effect of over 40% in size. The method, boiled down:
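Steps: seed DPX-2 cells, 5 hr at 37C; pin-transfer compounds; 24 hr at 37C; add Luciferin-IPA (3uM final), 3 hr at 37C; add One-Glo, 30 min RT; read luminescence.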

The target is the same in test [14]. Nature of the test: Human pregnane X receptor (PXR) activation by small molecules, qHTS assay (AID 1346985). Note: nearly all actives have a fitted effect of over 40% in size. The method, boiled down:
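DPX-2 cells (HepG2 co-transfected with a PXR response element and a CYP3A4-promoter luciferase construct) were seeded at 2,000 per well, rested 5 hr at 37C, then exposed to DMSO-dissolved compounds for 24 hr. Activation was read as luciferase luminescence.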

The target of test [15] is Cytochrome P450 2D6 (Homo sapiens) (UniProt P10635). Put plainly: Cytochrome P450 Family 2 Subfamily D Member 6 (CYP2D6) small molecule antagonists: luciferase reporter qHTS assay (AID 1671196). Note: series mostly up to about 120 µM; nearly all actives have a fitted effect of over 50% in size. The gist of the method:
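P450-Glo format: CYP2D6 converts a proluciferin substrate to luciferin in an NADPH-driven reaction lasting 1 h at room temperature. Light output, proportional to CYP2D6 activity, reflects interference by test chemicals.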

The target in test [16] is Progesterone receptor (Homo sapiens) (UniProt P06401). Nature of the test: qHTS assay to identify small molecule agonists of the progesterone receptor (PR) signaling pathway (AID 1346784; calls by dose curve; note: nearly all actives have a fitted effect of over 30% in size; note: potency is the fitted concentration of half-maximal effect). The method, boiled down: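 PR-UAS-bla HEK 293T cells carrying a UAS-driven beta-lactamase reporter were seeded in medium with 2% charcoal-stripped FBS, preincubated 6 hr at 37C, then exposed to compounds in DMSO for 16 hr; agonism was read by LiveBLAzer B/G FRET fluorescence.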

A short description of test [17]: Caspase-3/7 induction in HepG2 cells by small molecules, qHTS cell viability counter screen (AID 1346981). Note: nearly all actives have a fitted effect of over 30% in size. Note: potency is the fitted concentration of half-maximal effect. The method, boiled down:
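Steps: seed 2,000 HepG2 cells per well; incubate 5 hr at 37 C; pin-add compounds in DMSO; incubate 16 hr; add CellTiter-Fluor; after 1 hr at 37 C and 5% CO2, read fluorescence.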

Test [18] addresses Thyrotropin-releasing hormone receptor (Homo sapiens) (UniProt P34981). Nature of the test: qHTS assay to identify small molecule antagonists of the thyrotropin-releasing hormone receptor (TRHR) signaling pathway (AID 1346877; active = well fitted inhibition curve with a large enough effect in the repeat runs, not every such curve was filed as active; note: series mostly up to about 51 µM). The gist of the method:
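Cells (TRHR-HEK293) are plated and kept 18 h at 37 °C/5% CO2. A calcium-sensitive dye is added for 2 h, compound follows for 5 min at room temperature, and TRH is then given at 1 nM final.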

Test [19] has the same target. Put plainly: qHTS assay to identify small molecule agonists of the thyrotropin-releasing hormone receptor (TRHR) signaling pathway (AID 1346891; calls by dose curve; note: series mostly up to about 58 µM). The gist of the method: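 TRHR-expressing HEK293 cells were plated 18 h at 37 °C/5% CO2, loaded with calcium dye 2 h at 37 °C, then given compound in DMSO; fluorescence was read kinetically for 3 min at 1 s intervals.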
A short description of test [20]: qHTS assay to identify small molecule agonists of the progesterone receptor (PR) signaling pathway - cell viability counter screen (AID 1346799; calls by dose curve; note: nearly all actives have a fitted effect of over 45% in size). The gist of the method:
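PR-UAS-bla HEK293T cells, 3,000 per well in medium with 2% charcoal-stripped FBS, were preincubated 6 hr at 37C, then exposed to compounds for 16 hr; viability was read as CellTiter-Glo luminescence after 30 min at room temperature.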

“And” between values parts separate entries of the source, which are not always exact repeats. Equal entries are not always repeated. Records with an inconclusive call do not appear. Some compounds were tested as several samples or in several runs, with calls that do not always agree. The source made the active and inactive calls. Unless noted, calls come from the whole dose curve; as a rule, active = well fitted curve in the direction sought with a large enough effect in the repeat runs; inconclusive = weak or mixed curves; inactive = no such curve, though single readings can be large; an effect the other way counts as inactive or inconclusive.

Progesterone receptor (Homo sapiens), sequence (P06401 whole entry, looked up): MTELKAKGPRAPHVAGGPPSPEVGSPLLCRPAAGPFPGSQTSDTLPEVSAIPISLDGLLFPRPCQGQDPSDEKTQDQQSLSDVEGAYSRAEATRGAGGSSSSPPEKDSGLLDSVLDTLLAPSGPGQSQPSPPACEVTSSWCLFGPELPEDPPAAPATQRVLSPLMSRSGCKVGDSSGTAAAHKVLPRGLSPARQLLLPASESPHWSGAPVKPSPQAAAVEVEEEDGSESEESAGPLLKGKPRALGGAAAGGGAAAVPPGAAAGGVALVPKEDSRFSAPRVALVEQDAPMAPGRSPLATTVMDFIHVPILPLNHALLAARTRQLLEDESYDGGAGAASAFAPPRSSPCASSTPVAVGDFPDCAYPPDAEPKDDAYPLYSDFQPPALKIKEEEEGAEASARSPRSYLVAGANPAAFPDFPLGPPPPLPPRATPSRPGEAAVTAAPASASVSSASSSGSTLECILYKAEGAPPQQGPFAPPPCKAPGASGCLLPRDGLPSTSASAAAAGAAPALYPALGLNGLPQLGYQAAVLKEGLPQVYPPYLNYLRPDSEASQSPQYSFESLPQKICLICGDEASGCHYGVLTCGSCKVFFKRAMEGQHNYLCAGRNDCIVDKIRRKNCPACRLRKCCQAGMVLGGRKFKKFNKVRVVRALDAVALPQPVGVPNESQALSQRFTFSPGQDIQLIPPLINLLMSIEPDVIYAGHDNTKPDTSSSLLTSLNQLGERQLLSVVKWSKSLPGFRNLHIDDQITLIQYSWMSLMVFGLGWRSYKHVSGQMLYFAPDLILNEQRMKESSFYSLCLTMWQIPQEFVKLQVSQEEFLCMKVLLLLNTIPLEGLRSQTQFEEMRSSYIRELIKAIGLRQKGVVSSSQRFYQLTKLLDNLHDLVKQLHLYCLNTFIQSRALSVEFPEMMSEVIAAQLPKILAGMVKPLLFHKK
Cytochrome P450 2D6 (Homo sapiens), sequence (P10635 whole entry, looked up): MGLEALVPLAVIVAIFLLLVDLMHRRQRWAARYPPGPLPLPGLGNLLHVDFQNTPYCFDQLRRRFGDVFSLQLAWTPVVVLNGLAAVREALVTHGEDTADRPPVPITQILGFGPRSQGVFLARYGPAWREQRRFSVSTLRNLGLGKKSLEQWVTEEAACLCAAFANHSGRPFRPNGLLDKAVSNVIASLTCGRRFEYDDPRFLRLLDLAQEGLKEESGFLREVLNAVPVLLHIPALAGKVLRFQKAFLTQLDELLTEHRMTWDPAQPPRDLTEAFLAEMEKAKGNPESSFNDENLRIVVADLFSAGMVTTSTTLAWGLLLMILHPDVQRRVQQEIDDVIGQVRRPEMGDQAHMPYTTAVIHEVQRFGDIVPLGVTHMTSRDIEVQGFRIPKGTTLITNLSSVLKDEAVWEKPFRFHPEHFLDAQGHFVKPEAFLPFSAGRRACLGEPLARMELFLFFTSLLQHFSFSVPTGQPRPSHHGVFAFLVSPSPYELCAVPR
Thyrotropin-releasing hormone receptor (Homo sapiens), sequence (P34981 whole entry, looked up): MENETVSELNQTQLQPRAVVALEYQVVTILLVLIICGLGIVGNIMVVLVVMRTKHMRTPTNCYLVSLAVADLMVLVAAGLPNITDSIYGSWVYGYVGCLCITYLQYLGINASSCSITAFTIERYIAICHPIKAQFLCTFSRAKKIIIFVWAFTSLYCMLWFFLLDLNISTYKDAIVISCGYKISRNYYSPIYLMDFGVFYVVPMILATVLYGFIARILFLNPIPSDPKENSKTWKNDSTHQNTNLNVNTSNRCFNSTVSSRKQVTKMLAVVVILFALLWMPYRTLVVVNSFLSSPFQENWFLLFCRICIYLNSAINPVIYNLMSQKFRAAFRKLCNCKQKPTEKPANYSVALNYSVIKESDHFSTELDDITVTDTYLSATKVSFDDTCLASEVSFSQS
Thyrotropin receptor (Homo sapiens), sequence (P16473 whole entry, looked up): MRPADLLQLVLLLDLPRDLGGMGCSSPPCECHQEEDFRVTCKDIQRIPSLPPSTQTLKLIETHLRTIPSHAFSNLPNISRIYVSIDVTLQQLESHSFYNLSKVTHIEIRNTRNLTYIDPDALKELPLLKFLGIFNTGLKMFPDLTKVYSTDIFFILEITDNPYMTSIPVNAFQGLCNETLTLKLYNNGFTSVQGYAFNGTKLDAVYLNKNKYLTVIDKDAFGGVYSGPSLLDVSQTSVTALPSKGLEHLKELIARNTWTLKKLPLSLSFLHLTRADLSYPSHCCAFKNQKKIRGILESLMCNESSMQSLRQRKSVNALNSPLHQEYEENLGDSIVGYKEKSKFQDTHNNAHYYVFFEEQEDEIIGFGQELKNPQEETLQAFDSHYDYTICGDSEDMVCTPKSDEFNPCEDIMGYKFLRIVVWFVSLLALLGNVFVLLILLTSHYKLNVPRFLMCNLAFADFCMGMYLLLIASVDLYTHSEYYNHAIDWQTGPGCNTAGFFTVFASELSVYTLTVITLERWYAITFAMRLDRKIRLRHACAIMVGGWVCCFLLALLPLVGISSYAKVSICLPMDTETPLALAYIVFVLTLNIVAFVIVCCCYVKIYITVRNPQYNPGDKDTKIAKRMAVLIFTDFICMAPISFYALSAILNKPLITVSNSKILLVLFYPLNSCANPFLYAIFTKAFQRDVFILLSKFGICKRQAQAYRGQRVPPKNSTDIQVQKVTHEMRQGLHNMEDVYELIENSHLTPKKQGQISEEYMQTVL
Nuclear receptor subfamily 1 group I member 2 (Homo sapiens), sequence (O75469 whole entry, looked up): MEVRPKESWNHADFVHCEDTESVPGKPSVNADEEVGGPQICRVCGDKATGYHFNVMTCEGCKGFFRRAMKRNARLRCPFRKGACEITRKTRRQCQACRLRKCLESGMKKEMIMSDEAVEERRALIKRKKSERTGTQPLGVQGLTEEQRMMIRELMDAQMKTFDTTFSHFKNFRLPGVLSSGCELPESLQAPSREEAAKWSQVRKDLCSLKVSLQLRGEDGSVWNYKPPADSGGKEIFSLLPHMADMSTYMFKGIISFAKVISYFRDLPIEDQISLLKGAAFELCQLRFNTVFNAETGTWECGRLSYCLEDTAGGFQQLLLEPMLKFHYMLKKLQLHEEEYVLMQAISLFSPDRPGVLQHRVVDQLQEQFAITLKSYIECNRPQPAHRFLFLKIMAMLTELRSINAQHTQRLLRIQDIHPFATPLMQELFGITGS

In the case of `C#C[C@]1(O)CC[C@H]2[C@@H]3CCC4=CC(=O)CC[C@@H]4[C@H]3CC[C@@]21CC`, the molecule was classed as inactive in [1], in test [7] and in test [11]. The Potency entry in [2], in test [3], in [4], in test [5], in [6] and in test [8] was “inactive” each time. In addition, the Potency entry in test [9], in test [13], in test [14] and in test [15] was “inactive” in each case. Besides, the Potency result in [10] was “inactive and 54.5 µM (active)”; in [12], 8.65 µM (active) and 54.5 µM (active) and 24.3 µM (active).
In the case of `O=[N+]([O-])c1ccc(O)cc1`, the molecule was called inactive in test [1], in test [7] and in test [11]. The Potency is 56.6 µM (active) and 43.3 µM (active) and 48.6 µM (active) in test [2]; 56.6 µM (active) and 54.5 µM (active) and 48.6 µM (active) in [10]; 56.6 µM (active) and 61.1 µM (active) and 54.5 µM (active) in [17]. Moreover, the Potency entry in test [16], in [3], in test [5], in test [6], in test [9] and in test [12] was “inactive” each time. Besides, the Potency entry in test [15] is “inactive”.
In the case of `C[C@]12CC[C@@H]3c4ccc(O)cc4CC[C@H]3[C@@H]1CCC2=O`, the Potency entry in test [2], in [16], in test [4], in [5], in test [6] and in test [19] was “inactive” in each case. Besides, the Potency entry in test [8], in test [9] and in test [10] was “inactive” each time. Further, the outcome in test [7], in [18] and in test [11] was inactive.
In the case of `Cc1cccc(C)c1O`, the Potency result in [2], in [16], in test [3], in test [5], in test [6] and in test [19] was “inactive” each time. The Potency result in test [9], in test [10], in [17], in test [12] and in test [15] was “inactive” in each case. Moreover, the result in test [7], in test [18] and in test [11] was inactive.
On to `C[C@]12C=CC(=O)C=C1CC[C@@H]1[C@@H]2C(=O)C[C@@]2(C)[C@H]1CC[C@]2(O)C(=O)CO`, for which the result in [1], in test [7] and in test [11] was inactive. Further, the Potency result in [2], in test [16], in test [4], in test [20], in [5] and in test [6] was “inactive” in each case. Moreover, the Potency result in test [8], in test [9] and in test [17] was “inactive” in each case.
Regarding `C#C[C@]1(O)CC[C@H]2[C@@H]3CCc4cc(O)ccc4[C@H]3CC[C@@]21C`, the result in [1], in [7], in test [18] and in test [11] was inactive. Moreover, the Potency entry in test [2], in test [5], in test [6], in test [19], in test [8] and in test [17] was “inactive” each time. For the same molecule, the Potency entry in [15] was “inactive”. The Potency is 271 nM (active) in test [16]; 21.5 µM (active) and inactive in [9]; 54.1 µM (active) and 54.5 µM (active) in [10].
As for `CCN1CCCC1=O`, the call in [1], in test [7], in test [18] and in test [11] was inactive. For the same molecule, the Potency entry in test [2], in test [4], in test [5], in test [6], in test [19] and in test [8] was “inactive” in each case. The Potency result in [9], in test [10], in test [17], in test [12], in [13] and in [14] was “inactive” throughout. For the same molecule, the Potency entry in [15] is “inactive”.
Turning to `Cc1cccc(Nc2cc(Cl)nc(SCC(=O)O)n2)c1C`, the result in [1], in test [7], in test [18] and in test [11] was inactive. Also, the Potency entry in test [2], in test [16], in [4], in [20], in test [5] and in test [6] was “inactive” in each case. Moreover, the Potency result in test [19], in test [9], in [10] and in [15] was “inactive” in each case. The Potency in test [12] was 61.1 µM (active) and inactive.
